# Laboratory results from ChEMBL document CHEMBL3988442, “University of Dundee, Small-Polar-MMV Screening Library” (2021).
# Tests used:
# [1] = target: T1, Aspartate--tRNA(Asp/Asn) ligase (Mycobacterium tuberculosis (strain ATCC 25618 / H37Rv)) (UniProt P9WFW3); test: Assay for Asp RNA synthetase-1 from Mycobacterium tuberculosis; format: functional; set-up: scale not given: direction of the effect not stated beside the values; conditions: 30 µM; further: in the data most compounds retested in dose-response had high values
# T1 sequence (whole entry): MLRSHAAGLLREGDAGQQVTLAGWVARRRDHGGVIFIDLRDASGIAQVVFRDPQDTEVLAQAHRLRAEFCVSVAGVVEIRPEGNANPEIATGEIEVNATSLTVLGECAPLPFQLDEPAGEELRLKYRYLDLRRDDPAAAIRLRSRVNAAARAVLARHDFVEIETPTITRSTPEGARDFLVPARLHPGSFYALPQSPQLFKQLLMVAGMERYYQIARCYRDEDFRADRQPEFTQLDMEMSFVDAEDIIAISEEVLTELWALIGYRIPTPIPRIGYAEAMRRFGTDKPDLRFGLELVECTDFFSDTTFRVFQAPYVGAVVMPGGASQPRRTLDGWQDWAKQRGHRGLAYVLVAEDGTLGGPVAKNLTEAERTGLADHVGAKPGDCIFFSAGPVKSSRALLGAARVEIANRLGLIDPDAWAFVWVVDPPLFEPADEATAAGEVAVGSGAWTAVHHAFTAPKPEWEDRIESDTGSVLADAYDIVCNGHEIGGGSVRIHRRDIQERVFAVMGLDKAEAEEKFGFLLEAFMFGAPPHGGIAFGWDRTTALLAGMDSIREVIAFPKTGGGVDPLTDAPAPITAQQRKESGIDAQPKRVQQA
# [2] = target: Shiga toxin 2 (Escherichia coli O157:H7) (UniProt P09385+P09386); test: E. coli 0.157:H7 Shiga Toxin SOP - stx2 screening assay; format: functional; set-up: scale not given: direction of the effect not stated beside the values; conditions: 30 µM
smiles,measurement,setting,value
CCc1nc(CCNC(=O)NC2CC2)sc1C,Percent Effect,[1],5.19%
same,Percent Effect,[2],-0.181%
CCNC(=O)[C@@H]1C[C@@H](NC(=O)Cc2ccncc2)CN1Cc1ccsc1,Percent Effect,[1],-3.17%
same,Percent Effect,[2],-0.12%
Cc1cc(C(=O)NCc2ccnc(N3CCN(C)CC3)c2)c(C)s1,Percent Effect,[1],-3.03%
same,Percent Effect,[2],-30.4%
CC(Oc1ccccc1C(F)(F)F)C(=O)NS(=O)(=O)C(C)C (stereo not drawn),Percent Effect,[1],-4.49%
same,Percent Effect,[2],4.69%
C=Cn1ncc(CN2C[C@@H]3CCCN3C[C@@H]2Cc2ccccc2)c1C,Percent Effect,[1],-6.18%
same,Percent Effect,[2],2.92%
CN(Cc1cn2ccccc2n1)C1CCCN(c2cccnn2)C1 (stereo not drawn),Percent Effect,[1],3.45%
same,Percent Effect,[2],-72.8%
COc1ncccc1NC(=O)NCC(O)c1ccc(F)cc1F (stereo not drawn),Percent Effect,[1],4.06%
same,Percent Effect,[2],-0.623%
COCc1nc(C(=O)N2CCCC2c2ccccc2C)cs1 (stereo not drawn),Percent Effect,[1],-0.975%
same,Percent Effect,[2],-12.9%
Cc1noc(NC(=O)c2ccc(Br)s2)n1,Percent Effect,[1],2.08%
same,Percent Effect,[2],49.8%
Cc1ccc(C(=O)N2CCSCC2)cc1NC(=O)NCCO,Percent Effect,[1],0.137%
same,Percent Effect,[2],5.64%
CCC1=N[C@@]2(CC[C@@H]3CN(S(=O)(=O)N(C)C)C[C@@H]32)C(=O)N1CC(C)C,Percent Effect,[1],2%
same,Percent Effect,[2],9.58%
Cc1nc(CNC(=O)NCC(O)c2ccc(F)c(F)c2)cs1 (stereo not drawn),Percent Effect,[1],-2.91%
same,Percent Effect,[2],4.89%
N#Cc1ncn(CCC(=O)Nc2ccc(Cl)cc2F)n1,Percent Effect,[1],10.4%
same,Percent Effect,[2],-41%
Cc1cc(S(=O)(=O)Nc2cccc(-n3cccc3)c2)sc1C(=O)O,Percent Effect,[1],7.63%
same,Percent Effect,[2],11%
Cc1nc(C)n(CC2CCCCN2CC(=O)N(C)Cc2ccco2)n1 (stereo not drawn),Percent Effect,[1],1.76%
same,Percent Effect,[2],3.6%
CCN(CC1CCCO1)C(=O)Nc1cc(C(=O)OC)ccc1F (stereo not drawn),Percent Effect,[1],-1.37%
same,Percent Effect,[2],15.3%
COCCCC1(CO)CCCN(CCc2ccccc2)C1 (stereo not drawn),Percent Effect,[1],-0.201%
same,Percent Effect,[2],-15.6%
COc1cccc(COCC(=O)N2CCCC(c3cc(C)[nH]n3)C2)c1 (stereo not drawn),Percent Effect,[1],1.92%
same,Percent Effect,[2],28.3%
Cc1ccc(NC(=O)NC(C)C(=O)N2CCS(=O)(=O)CC2)cc1 (stereo not drawn),Percent Effect,[1],1.19%
same,Percent Effect,[2],12.8%
